# In the supplement of paper PMC10981050:
# Several values for one entry are separate records, joined by “and”; a condition that tells them apart may be missing. Identical values can stand only once. Counter-ions that a name gives are not always drawn.
# What was measured:
# Experiment in all cases: cell viability relative to vehicle control; higher = less cytotoxic
# Settings in all cases: 10 µM
# K562 = system: K562
# In short: (§1)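 Four leukaemia lines, as CRISPR-edited mutant clones and isogenic wild-type clones, were tested against Selleck bioactive, kinase and epigenetic probe libraries after removal of identity-inconsistent compounds. Cells were exposed to a single 10 µM dose for 48 h, and CellTiter-Glo luminescence was then read. Viability was calculated relative to the on-plate vehicle control.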
# MARIMO = system: MARIMO
# In short: as §1
# MOLM14 = system: MOLM14
# In short: as §1
# OCI-AML2 = system: OCI-AML2
# In short: as §1
SMILES,cell viability (K562; SRSF2 genotype: SRSF2 P95H/wt),cell viability (K562; SRSF2 genotype: SRSF2 wt/wt) [%],cell viability (MARIMO; SRSF2 genotype: SRSF2 P95H/wt) [%],cell viability (MARIMO; SRSF2 genotype: SRSF2 wt/wt) [%],cell viability (MOLM14; SRSF2 genotype: SRSF2 P95H/wt) [%],cell viability (MOLM14; SRSF2 genotype: SRSF2 wt/wt) [%],cell viability (OCI-AML2; SRSF2 genotype: P95H/wt) [%],cell viability (OCI-AML2; SRSF2 genotype: wt/wt) [%]
CSCC1CN(/N=C/c2ccc([N+](=O)[O-])o2)C(=O)O1 (configuration not stated) [Nifuratel],85.1% and 77.7%,78.8,78.3,82.2,77,80.1,79.1,87.3
Cc1cncc(CN2CCC(=C3c4ccc(Cl)cc4CCc4cccnc43)CC2)c1 [Rupatadine Fumarate],77% and 89.3%,76.5,62.6,54.1,61.4,64.4,38.6,46
CC[C@H]1OC(=O)[C@H](C)[C@@H](O[C@H]2C[C@@](C)(OC)[C@@H](O)[C@H](C)O2)[C@H](C)[C@@H](O[C@@H]2O[C@H](C)C[C@H](N(C)C)[C@H]2O)[C@](C)(O)C[C@@H](C)CN(C)[C@H](C)[C@@H](O)[C@]1(C)O [Azithromycin Dihydrate],86.8% and 80.4%,82.7,86,83.7,86.8,93.3,77.9,88
Nc1ccc(C(=O)NCC(=O)O)cc1 [4-Aminohippuric Acid],97.6% and 98.4%,98.2,92.9,102,95.7,97.4,92.8,103
Cn1nnc(-c2ccc3c(c2)[nH]c2nc(Cc4ccccc4)nc(NC4CCC(N)CC4)c23)n1 (configuration not stated),0.17%,0.16,0.14,0.19,0.11,0.13,0.18,0.13
C[C@H]1COC2=C1C(=O)C(=O)c1c2ccc2c1CCCC2(C)C [Cryptotanshinone],32.1% and 18.5%,47.8,60.3,76.1,58.6,69.2,42.7,46.5
CCCCCC1C(=O)CCC1CC(=O)OCCC (configuration not stated) [Prohydrojasmon],100% and 102%,109,98.6,98.6,95.8,106,110,118
O=C(O)COCCN1CCN([C@H](c2ccccc2)c2ccc(Cl)cc2)CC1 [Levocetirizine Dihydrochloride],99% and 88.4%,101,93.2,107,92.4,99.3,91.7,103
O=C(Cc1ccccc1)Nc1nnc(CCSCCc2nnc(NC(=O)Cc3ccccc3)s2)s1,81.3% and 83.7%,88.7,75.9,72.4,82.9,91.2,68.5,78.7
N#CC(=Cc1cn(-c2ccccc2)c2ccccc12)C(=O)O,111% and 90.4%,93.5,86.3,94.5,89.2,97.2,91,95.4
CC(C)=CCC[C@](C)(O[C@@H]1O[C@H](CO[C@@H]2O[C@@H](CO)[C@H](O)[C@H]2O)[C@@H](O)[C@H](O)[C@H]1O)[C@H]1CC[C@]2(C)[C@@H]1[C@H](O)C[C@@H]1[C@@]3(C)CC[C@H](O[C@@H]4O[C@H](CO)[C@@H](O)[C@H](O)[C@H]4O[C@@H]4O[C@H](CO)[C@@H](O)[C@H](O)[C@H]4O)C(C)(C)[C@@H]3CC[C@]12C [Ginsenoside Rc],103% and 101%,100,99.1,101,110,99.2,104,93.5
COc1ccc(S(=O)(=O)Nc2cccnc2Nc2ccc(O)cc2)cc1,16.4% and 39.8%,36.7,7.19,9.01,16.8,5.56,9.51,11.2
CCC(CC)(NC(=O)C(C)C)C(=O)N[C@@H](CCCN=C(N)N)C(=O)NC1(C(=O)NC(c2ccc(F)cc2)c2ccc(F)cc2)CCCC1,98.6% and 103%,106,93.8,98.3,93.4,99.3,97.9,108
CC[C@@H](N)CNc1ccnc(-c2cc(-c3cnn(C)c3)ccc2O)n1,5.05% and 8.35%,7.08,2.69,1.1,0.8,0.44,1.45,10.8
COc1cccc(-n2c(=O)[nH]c3cc(Cl)n(-c4ccc(-c5cccc(OC)c5O)cc4)c3c2=O)c1,91.6% and 97.4%,93,108,117,107,102,95.8,97.3
Cc1cc2c(C(N)=O)cccc2n1-c1nc2c(c(NCc3ccccc3)n1)COCC2,0.8% and 0.75%,0.74,0.6,1.05,0.36,0.42,0.35,0.49
CN(C)c1ccc(C(=O)NCCCCCCC(=O)NO)cc1,1.52% and 16.7%,6.13,6.98,14.2,1.22,0.66,2.92,6.46
Cc1cc(OCCCS(C)(=O)=O)cc(C)c1-c1cccc(COc2ccc3c(c2)OC[C@H]3CC(=O)O)c1,92.7% and 94.6%,91.3,93.2,104,94.3,98.2,85,101
C=C1CCC[C@]2(C)Cc3occ(C)c3C[C@@H]12 [Atractylon],104% and 98.2%,97.5,98.4,99,103,99.3,95,98
O=C(/C=C/C=C/c1ccc2c(c1)OCO2)N1CCCCC1 [Piperine (1-Piperoylpiperidine)],105% and 94.8%,89.7,92.7,100,106,100,85.6,97.3

SMILES,cell viability (K562; SRSF2 genotype: SRSF2 P95H/wt),cell viability (K562; SRSF2 genotype: SRSF2 wt/wt) [%],cell viability (MARIMO; SRSF2 genotype: SRSF2 P95H/wt) [%],cell viability (MARIMO; SRSF2 genotype: SRSF2 wt/wt) [%],cell viability (MOLM14; SRSF2 genotype: SRSF2 P95H/wt) [%],cell viability (MOLM14; SRSF2 genotype: SRSF2 wt/wt) [%],cell viability (OCI-AML2; SRSF2 genotype: P95H/wt) [%],cell viability (OCI-AML2; SRSF2 genotype: wt/wt) [%]
Cc1c(OCC(F)(F)F)ccnc1C[S+]([O-])c1nc2ccccc2[nH]1 (configuration not stated) [Lansoprazole],98% and 96.2%,90,98.6,104,103,95.5,91.7,102
O=c1cc(-c2ccccc2)oc2cc(O)cc(O)c12 [Chrysin],100% and 104%,105,93,107,81.1,93.7,86.7,75.3
CS(=O)(=O)CCNCc1ccc(-c2ccc3ncnc(Nc4ccc(OCc5cccc(F)c5)c(Cl)c4)c3c2)o1 [Lapatinib],40.9% and 35.3%,35.8,83.2,77.6,75.4,75.6,22.2,45.5
CCN(CC)CCCC(C)Nc1c2ccc(Cl)cc2nc2ccc(OC)cc12 (configuration not stated) [Quinacrine Dihydrochloride Dihydrate],2.28% and 4.46%,2.17,1.66,2.15,0.54,0.64,0.59,0.97
C[C@@H](N)[C@H]1CC[C@H](C(=O)Nc2ccncc2)CC1,105% and 97.4%,102,93.7,94.6,97.2,96.9,85.9,91.2
CN(C)CCc1c[nH]c2ccc(CS(=O)(=O)N3CCCC3)cc12 [Almotriptan malate (Axert)],101% and 87%,91,84.3,101,96.9,95.9,99.2,87.6
C=C1C2CCC(C2)C1(C)CCC=C(C)CO (configuration not stated) [Santalol],106% and 103%,98.6,105,94.3,106,104,102,101
O=C(O)CCCC[C@@H]1CCSS1 (racemic) [Thioctic acid],94.1% and 87.7%,88.3,93.1,99.4,92.8,94.1,97.1,98.9
OC[C@@H](O)[C@@H](O)[C@@H](O)CO [Ribitol (Adonitol)],94.5% and 97%,96.2,89.7,93.4,97.9,94.3,90,97.9
COc1ccc2c(c1)c(CC(=O)OCC(=O)O)c(C)n2C(=O)c1ccc(Cl)cc1 [Acemetacin (Emflex)],101% and 98.4%,93.5,97.8,94.9,95.4,98.6,108,104
CCNc1nc(Nc2cc(F)c(C(=O)N3CCOCC3)cc2OC)ncc1C(F)(F)F,102% and 98.9%,99.2,93.3,109,90,103,87.8,93.7
CCCCCCCCCCCCCCCC(=O)O [Palmitic acid],99.6% and 104%,98.5,96.4,114,100,103,95.6,114
CC(=O)O[C@@H]1C[C@H](O)[C@@]23CO[C@@H](O)[C@]1(C)[C@@H]2C[C@@H](O)[C@]1(C)[C@@H]3C(=O)[C@H](OC(C)=O)[C@@]2(C)[C@H](c3ccoc3)C[C@H]3O[C@]321 [Toosendanin],45.5% and 43%,42.4,38.2,34.2,37.1,11.1,23.8,23.9
CCCC(C)NC(=O)c1ccc(Cl)c(Cl)c1 (configuration not stated),101% and 97.6%,105,90.5,96.2,112,103,96,96.8
C[C@@H]1O[C@@H](OC[C@H]2O[C@@H](Oc3cc(O)c4c(c3)O[C@H](c3ccc(O)c(O)c3)CC4=O)[C@H](O)[C@@H](O)[C@@H]2O)[C@H](O)[C@H](O)[C@H]1O [Eriocitrin],110% and 103%,108,105,100,117,110,98.4,94.6
CCN(CC)CCN(Cc1ccc(-c2ccc(C(F)(F)F)cc2)cc1)C(=O)Cn1c(SCc2ccc(F)cc2)nc(=O)c2c1CCC2,0.31% and 0.26%,0.26,0.34,0.46,0.23,0.24,0.22,0.29
N#Cc1c(O)c2c(-c3ccc(-c4ccccc4O)cc3)csc2[nH]c1=O,102% and 100%,103,99.1,103,104,99,93.1,101
CC(=O)N1CCN(c2ccc(OCC3COC(Cn4ccnc4)(c4ccc(Cl)cc4Cl)O3)cc2)CC1 (configuration not stated) [Ketoconazole],56.2% and 70.5%,62.4,34.9,26.1,40.9,26.2,32,30.8
CC(C)CCCC(C)C1CCC2C3CCC4CC(O)CCC4(C)C3CCC12C (configuration not stated) [Dihydrocholesterol],93% and 100%,92.6,95.2,97.3,90.2,97.6,98.3,97.6
